Assay results published in PubChem BioAssay (NCATS).
Records with an inconclusive call do not appear. Entries that show only a call come without a potency. The source made the active and inactive calls. Calls come from the whole dose curve; as a rule, active = well fitted inhibition curve with a large enough effect; inconclusive = small, poorly fitted or top-dose-only effect; inactive = flat fitted curve, though single readings scatter.

Tested on: Zika virus NS2B-NS3 protease
Assay: Primary screen GU AMC qHTS for Zika virus inhibitors (AID 1347154); note: nearly all actives have a fitted effect of over 70% in size
Summary of the method: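 Fluorogenic AMC-substrate cleavage by noncovalent NS2B-NS3 protease complex (25 nM, pH 8.0 Tris buffer with Tween 20) followed for 15 minutes at room temperature (~20% conversion). Percent inhibition from ex340/em450 signal change, fitted by 4-parameter Hill equation.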

SMILES	Potency
CN1CCCC(CC2c3ccccc3Sc3ccccc32)C1 (stereo not drawn)	inactive
O=C1OC(c2ccc(O)cc2)(c2ccc(O)cc2)c2ccccc21	inactive
COc1ccc(CCN2CCC(Nc3nc4ccccc4n3Cc3ccc(F)cc3)CC2)cc1	inactive
CC(=O)OCC(=O)NCCCOc1cccc(CN2CCCCC2)c1	inactive
Nc1ccc(C(=O)O)cc1	inactive
CC1(C)OC[C@@H](COC(=O)CCc2ccc(OC[C@@H](O)CNCCNC(=O)N3CCOCC3)cc2)O1	inactive
Cc1cc(O)c(C(C)C)cc1Cl	inactive
CCN(CCCc1ccccc1)CCCc1ccccc1	inactive
N[C@H](Cc1c[nH]c2ccccc12)C(=O)O	inactive
CCN(CC)CCOC(=O)C(c1ccccc1)C1CCCCC1 (stereo not drawn)	inactive
COc1cc(OC)cc(OC)c1	inactive
COc1cc2c(cc1OC)[C@@H]1CC(=O)[C@@H](CC(C)C)CN1CC2	inactive
CC1(C)O[C@@H]2C[C@H]3[C@@H]4C[C@H](F)C5=CC(=O)C=C[C@]5(C)[C@H]4[C@@H](O)C[C@]3(C)[C@]2(C(=O)CO)O1	inactive
O=C(Nc1ccc(Cl)c(Cl)c1)C1CC1	inactive
CC(=O)CC(c1ccc([N+](=O)[O-])cc1)c1c(O)c2ccccc2oc1=O (stereo not drawn)	inactive
C[C@H](CCC(=O)O)[C@H]1CC[C@H]2[C@@H]3C(=O)C[C@@H]4CC(=O)CC[C@]4(C)[C@H]3CC(=O)[C@]12C	inactive
CN(C)CCCOc1nn(Cc2ccccc2)c2ccccc12	inactive

SMILES	Potency
O=C(COc1ccc(Cl)cc1)N1CCN(Cc2ccc3c(c2)OCO3)CC1	inactive
CC(C)COC(=O)c1ccc(N)cc1	inactive
CCN(CC)CCNC(=O)COc1ccc(Cl)cc1	inactive
CC(C)N=C(N)/N=C(\N)Nc1ccc(Cl)cc1	inactive
CC(C)(C)NC(=O)[C@@H]1CN(Cc2cccnc2)CCN1C[C@@H](O)C[C@@H](Cc1ccccc1)C(=O)N[C@H]1c2ccccc2C[C@H]1O	inactive
O=c1[nH]c(=O)n([C@H]2C[C@H](O)[C@@H](CO)O2)cc1C(F)(F)F	inactive
CCOC(=O)c1cccc(N)c1	inactive
O=C1OCCN1/N=C/c1ccc([N+](=O)[O-])o1	inactive
COc1c2occc2c(OC)c2c(=O)cc(C)oc12	inactive
CCCCOc1ccc(C(=O)CCN2CCCCC2)cc1	inactive
CC1=C(C(=O)O)N2C(=O)[C@@H](NC(=O)[C@H](N)c3ccc(O)cc3)[C@H]2SC1	inactive
CC[C@@H](CO)NCCN[C@@H](CC)CO	inactive
OC(CCN1CCCCC1)(c1ccccc1)c1ccccc1	inactive
Oc1ccc(Cl)c2cccnc12	inactive
O=c1c(-c2ccccc2)c1-c1ccccc1	inactive
CC(=O)Oc1ccc2c(c1)CC[C@@H]1[C@@H]2CC[C@]2(C)[C@@H](O)CC[C@@H]12	inactive
